Here are results for 40 molecules from PubChem BioAssay (NCI).

This is part of a sample that, as a whole, favours compounds with a hit. Of some 83,000 tested, about 20% had one in any assay.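 For each line, cells grew in 96-well plates with the test compound present at a single concentration for 48 hours.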 A number with no mark means an inactive call. Active and inactive are the calls of the source.

The experiment has as its system SK-MEL-28 melanoma. In words: NCI-60 one-dose screen, 48 h (100 = growth as untreated, 0 = no growth, -100 = all killed). Conditions: 10 µM unless noted. The method, then:
Growth inhibition of the SK-MEL-28 human tumor cell line is measured as a screen for anti-cancer activity. Cells are grown in 96 well plates and exposed to the test compound for 48 hours. Compounds are tested at a single concentration, which is 10^-5 M for most compounds. The reported endpoint is percent growth (GI% or GIPRCNT), where numbers from 0 - 100% represent growth inhibition, and numbers from -100% - 0 represent cell death. For example, a value of 40 represents 60% growth inhibition. A value of 0 means no net growth occurred over the course of the experiment. A value of -40 indicates 40% of cells at the beginning of the experiment died by the end of the experiment. A value of -100 means all cells are dead at the end of the experiment.
NCI-60 Human Tumor Cell Lines Screen was performed using the standard one-dose NCI protocol, which is described in more detail at https://dtp.cancer.gov/discovery_development/nci-60/default.htm.
Compounds with GIPRCNT values below 10 were considered active. Activity score was based on GIPRCNT using the following formula: […]
Score is 0 for GIPRCNT values of 100 or above, 50 for GIPRCNT values of 0, and 100 for GIPRCNT values of -100.
For `CC(Br)C(O)c1cc2c(cc1Br)OCO2` (stereo not given), the growth was 108%.
Then `NS(=O)(=O)c1ccc(NCC(=O)Nc2ccc(-c3nc4ccccc4s3)cc2)cc1`, with 99.4%.
Then `O=C(N/N=C/c1c(Cl)cccc1Cl)c1ccccc1Nc1ccnc(C(F)(F)F)c1`, with 84.2%.
For `C[C@]12CC[C@@H]3c4cc(O)c(O)cc4CC[C@H]3[C@@H]1CC[C@@H]2O`, the growth was 39.6%.
Then `CCOC(=O)c1ccccc1NC(c1ccccc1)c1ccc2cccnc2c1O` (stereo not given), with 38.3%.
Then `CSc1ccccc1C#C/C=C\C#Cc1ccccc1N1CCCCC1=O`, with 153%; and `O=C(CNC1CCCCC1)Nc1ccc(-c2nc3ccccc3s2)cc1`, with 95.2%; and `Nc1ccccc1C#C/C=C\C#Cc1cccc(O)c1`, with 81.7%.
Regarding `CC(C)[C@H](CO)Nc1nc(Nc2ccc(C(=O)NCCNS(=O)(=O)c3cccc4c(N(C)C)cccc34)c(Cl)c2)c2ncn(C(C)C)c2n1`, the growth was 15.7%.
Then `O=S(=O)(NCCCNc1nccc(-c2c(-c3ccccc3)nc3sccn23)n1)c1ccc(F)cc1`, with 56.3%; and `CC(Br)C(Br)c1cc2c(cc1Br)OCO2` (stereo not given), with 105%; and `Cc1ccccc1C(=O)c1ccccc1C(=O)O`, with 109%.
To `CC(=O)Nc1nc(C(=O)N2N=C(C)/C(=C/c3ccc(Cl)cc3)C2=O)cs1` belongs 110%; to `COc1cc(NC(=O)c2cc3ccccc3nc2Nc2ccc(F)cc2)cc(OC)c1OC`, 54.2%; to `CCCC(C(=O)OCC)C(C)OC(=O)OCC` (stereo not given), 107%.
Turning to `COc1ccc(NC(=O)CSc2nc3ccccc3c(=O)n2-c2ccccc2C(F)(F)F)c(OC)c1OC`, the growth is 106%.
Then `Cc1ccc(C2=NN(c3ccc(S(N)(=O)=O)cc3)C(c3cn(-c4ccccc4)nc3-c3ccccc3)C2)cc1` (stereo not given), with 116%.
For `CCC(C)NCC(=O)O` (stereo not given), the growth was 104%.
Then `CCCCNc1nnc(-c2cc(-c3cc4ccccc4o3)nn2-c2ccccc2)o1`, with 108%.
To `CCn1cc(C(=O)O)c(=O)c2cc(F)c(N3CCN(S(=O)(=O)c4c(C)cc(C)cc4C)CC3)cc21` belongs 91.7%; to `CCCCC[C@@H]1Cc2cc(O)c(C(=O)O)c3c2[C@H](C[C@@]2(CCCO2)O3)O1`, 109%.
Then `CCN1C(=S)N(CC)C2Nn3c(s/c(=C4\C(=O)N(C)c5ccccc54)c3=O)=NC21` (stereo not given), with 59.6%; and `O=C1c2ccccc2C(=O)c2c1oc1oc3c(c(=O)c21)c(=O)n(-c1ccccc1)c1ccccc31`, with 39.4%; and `CCOC(=O)C1=C(CSC(=S)N(C2CCCCC2)C2CCCCC2)N(C)C(=O)NC1c1ccccc1` (stereo not given), with 75.8%.
Turning to `COc1ccc(/C=C/C(=O)c2cc(OC)c(OC)c(OC)c2)cc1OCc1cn(Cc2ccc(F)cc2)nn1`, the growth was 87.3%.
To `Nc1c(C(=O)Nc2ccccc2)sc2nc3c(cc12)CCCCC3` belongs 36.6%; to `CCOC(=O)CC/C(C)=N\Nc1ccc([N+](=O)[O-])cc1`, 99.9%; to `CCN1C(=O)N[C@H]2[C@@H]3NC(=O)c4ccc(Cl)n4[C@@H]3C[C@]21O`, -6.88% (active).
Regarding `C=C1C(=O)O[C@H]2[C@H]1CC/C(COC(=O)NCc1cc(OC)cc(OC)c1)=C\CC[C@@]1(C)O[C@@H]21`, the growth is -20.2% (active).
Then `COc1ccc(C2=CC(c3ccc(Oc4ccnc5cc(Cl)ccc45)c(OC)c3)c3c(nc(OC)[nH]c3=O)N2)cc1` (stereo not given), with 91.1%; and `COc1ccc(NC(=O)CSc2nc3ccccc3c(=O)n2Cc2cc(OC)c(OC)c(OC)c2)cc1`, with 94%; and `COc1ccc(C2NC3=C(CCCC3)C(C#N)(C#N)C2(C#N)C#N)cc1` (stereo not given), with 106%.
To `Cc1cc(C)c2c(=O)[nH]c(SCC(=O)Nc3cccc(S(=O)(=O)N(C)C)c3)nc2n1` belongs 126%.
Then `O=C1N=C(c2c(-c3[nH]c(=O)c4ccc(Br)cc4c3O)c(O)c3ccccc3c2O)C(=O)c2cc(Br)ccc21`, with -47.8% (active); and `CCC1CCc2nc3sc(C(=O)Nc4cccc(C)c4)c(N)c3cc2C1` (stereo not given), with 69.7%; and `CC(C)C(C(=O)CCN(C)C)c1ccc(Cl)cc1` (stereo not given), with 107%.
Take `COc1ccc(OC)c(/C=C2\Oc3cc(OCCN4CCCC4)ccc3C2=O)c1`: the growth was 101%.
To `CCOC(=O)C(Cc1ccccc1)n1c(O)c(C=Nc2ccc(C(=O)OCCN(CC)CC)cc2)sc1=O` (stereo not given) belongs 93.1%; to `O=c1oc2cc(OS(=O)(=O)c3ccccc3)c(Cl)cc2c2c1CCCCCC2`, 91.2%; to `NC(N)=NC(N)=Nc1ccccc1-c1ccccc1`, 109%.
